In all, about 500 compounds went through this assay and about 40 (8%) were called active.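 The calls were made as follows: active = mean IC50 below 20 µM in each of the two panels, so potent in both; inactive = the rest.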 A selection follows.

The experiment addresses T1, Neuropilin-1, Homo sapiens (UniProt O14786).
T1 sequence (whole entry): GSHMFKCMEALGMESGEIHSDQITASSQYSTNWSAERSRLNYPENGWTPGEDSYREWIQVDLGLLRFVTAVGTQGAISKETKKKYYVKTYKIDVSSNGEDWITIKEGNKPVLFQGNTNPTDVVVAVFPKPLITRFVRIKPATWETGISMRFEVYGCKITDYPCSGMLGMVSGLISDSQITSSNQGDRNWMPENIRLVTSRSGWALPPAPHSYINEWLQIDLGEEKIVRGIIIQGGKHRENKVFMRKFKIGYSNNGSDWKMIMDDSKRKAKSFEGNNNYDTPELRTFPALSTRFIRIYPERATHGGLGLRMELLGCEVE
Kind of experiment: blockers of CendR peptide binding to NRP-1 – biochemical, FP and AlphaScreen panel, dose response (AID 651650). Background: Alpha assays give light when donor and acceptor beads are brought close together.
For `Cn1c(=O)c2[nH]c(COc3ccccc3)nc2n(C)c1=O`, the outcome was inactive.

The values are drawn from the GenesisPotency data set.
